The whole screen tested about 53,000 sequences, of which about 3,700 (7%) were called active. This is one part of a sample in which actives are shown more often than they occur. Unmarked numbers belong to inactive results.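 Rule for the calls: active = gene knockdowns whose robust z-score for IL-1 alpha signal is at least 2 or at most -2, so actives lie on both sides; inactive = the rest.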

A short description of this test: Components of the Cytosolic LPS Sensing Pathway: Gene Identification via Genome-wide siRNA Screen.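 Note: robust z of the log signal after scaling to non-targeting control siRNA wells of the plate.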 As to conditions: RAW264.7 macrophages, IL-1a HTRF, actives lie on both sides, screened at 100 nM (by protocol), cells primed 5 h with Pam3CSK4 first. An outline of the steps: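 IL-1a HTRF of supernatants after 24 hour LipidA transfection of Pam3CSK4-primed (5 hours) RAW264.7 cells, 48h post-siRNA transfection (100 nM). Scores: percent of plate negative-control median, then log-based robust z-score.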
On to GCCGGAAUCAAGAUUAUCATT against Foxm1, for which the z-score is -2.04 (active).
On to GGAAUGGAACACAAAUAGCTT against Kdelr2, for which the z-score is 0.191.
Under GCAUUUUAGACUCAGAAUCTT against Car3 stands -0.047; under GGAUGGCAUGUCCUUCCAATT against Elf3, 2.85 (active).
In the case of “CCAGCAAAUGAGAGGUCUGTT against Olfr1024”, the z-score is 0.676.
Take “GGGAAAGUCGAGCUUUUUCTT against Ifi44l”: the z-score was 0.0658.
In the case of GGGUUUCGCUAGAACCAUUTT against Plekhg5, the z-score was -0.541.
With GGCAAGUGAGGAAAAGAGGTT against Setd1a the figure was -0.741.
Regarding GGAUUUCAGAAAGUGGCCUTT against Acad8, the z-score was -1.22.
Turning to GGUCUUCCAAGGUCAGAAGTT against Cyp2d10, the z-score is 1.5.
For the sequence GGCAGGUAUGGAUGUAUUGTT against Renbp, the z-score is -1.72.
Under CCCUGAAGUUUAUGCAACATT against Ttyh2 stands -3.02 (active).
Turning to GGUCUGAAAAUGGAAUACCTT against Vps13a, the z-score was 1.8.
In the case of GCAGCUGUCCGUAUAUCUUTT against Uxt, the z-score is 0.377.
Under GGGAGGAACAUCACCUCAGTT against Vmn2r123 stands 0.327.
With GGCCACAGGAAGUCAGUUATT against Gsk3b, the z-score was -1.23.
Regarding GCUGAUGUGAAUGGCUCACTT against Gmeb2, the z-score is -1.02.
For the sequence GGCAUCACAGAAGGUUUAUTT against Rock2, the z-score is 4.17 (active).
Regarding CCGUUGACCUGAAAAGGAATT against Clic4, the z-score is -0.0288.
With GGUUUCUGCCAUCCAUCAGTT against Zfa-ps, the z-score is -0.705.
Regarding GGCAAGCUUCCAGAUCGAATT against Adam23, the z-score is 0.0113.
For GGAAAAUGUAAACAAGUACTT against Xpo5, the z-score was -0.595.
Turning to GGCGACACAAUAAGACAGATT against Wdr19, the z-score was 0.648.
Turning to CCAGACAGAAGGGUUAGCUTT against Mrps36, the z-score is -2.03 (active).
As for GGUUAAGCAGAAAUUAAGATT against Supt20, the z-score was -0.551.
Take GGAUCCAGAACUAAAAAUCTT against Pcdhga2: the z-score is 0.193.
Regarding GGAUGUUCUACUGCUACACTT against Dtwd1, the z-score was -0.706.
With CCGUGGGAUUUAAGAUAUCTT against Rab34 the figure was -0.931; with GGUCACUGAACCUAUUUCCTT against Arhgap15, -2.56 (active).
Consider CGAGAGCAUUAAUUACUUCTT against Sulf1, for which the z-score is 0.621.
Under GGAACUCCAACAGGACUUUTT against Slc26a9 stands -0.565.
As to GCAGCAGUGAAAUAGCUUCTT against Eya1, the z-score is -0.643.
As to GCAGAGGAGUUUUCAAUUUTT against Il17rb, the z-score was 0.997.
For GGACAAACAGCUUCAAGAUTT against Psmd2, the z-score is -2.26 (active).
For GCGAGAUGCCAACAAACUGTT against Pacs1, the z-score is 0.678.
Turning to CCAAAAAGAUUUGGAUCUCTT against Nr2f6, the z-score is 0.142.
As to GGCUAAUCACCAAUUUCUUTT against Derl2, the z-score is -1.19.
Under GGUGUCUCUGAAGAUUGAATT against Cdc6 stands 0.345; under GGACACAUAAUGUCUACCUTT against Unc93a, -0.629; under CCGGAUGGGAAUCGCUAAATT against Slc22a13b, 2.17 (active).
With “GGUGCUAUUUACCAAACUCTT against Btg2”, the z-score was 1.82.
In the case of “GCUUAGAAUCUCUGGACAATT against Rnf168”, the z-score is 3.21 (active).
As to GGAAUUUUCUGGAAAUCCATT against Tctn2, the z-score was -0.111.
Regarding GGUAGUGCCAUAAUUUCUGTT against Nipal2, the z-score was -0.782.
With GGAUUUGUAAGACUAAUCUTT against Xdh, the z-score is 0.00453.
In the case of GGAACUCACACAGAACCAATT against Bloc1s6, the z-score was 6.84 (active).
With GGCAACUUUGUUAUAUACATT against Ctr9, the z-score was 0.212.
With GGUUCUUAACCUCAGCAGUTT against Omg the figure was -0.541.
For GGACUACGAAUACCCAUCGTT against Cck, the z-score was -0.42.
In the case of CCAGAUACUUCUCAUGGCGTT against Dipk1b, the z-score was -0.0671.
Consider GGAGAUCUGCUCUAAUUAUTT against Eif1ax, for which the z-score was 2.21 (active).
With GGGUUUAUAAAACUGAAGUTT against Cav2 the figure was 0.672; with GGCUGGAACCCUAAUUUCUTT against Tpo, 1.32.
In the case of GCGUGUUGUGAUGUCACCUTT against Cisd1, the z-score was -0.0193.
GGUAGUGAGUACUUUGGAATT against Amy2a5: the z-score is -1.16.
Take GGAAACAUCUUGUUGAAGATT against BC106179: the z-score was 0.361.
As for GGUUCAAGGCAACACUGUGTT against Ankrd13d, the z-score is -1.54.
Take CGGUGAUCGUCAUUUUAUUTT against Ap4m1: the z-score was 2.47 (active).
Regarding GGAUUCCAAUUUUAUUCCATT against Brca1, the z-score was 1.57.
Under GGCACUUCUUUCCAAGACGTT against Gbp7 stands -0.373; under GAAGAGGGCACCUAGUUUCTT against Cox7b, 0.249.
In the case of GGGAGAAAUGCCUUUAGUCTT against Erfe, the z-score is 3.79 (active).
Under GCUCAAAUCGUACAAGUGUTT against Panx1 stands 0.214; under GGAAUUCCGAAUAUUCCAGTT against Tsen2, 1.51; under GGACCAGCACAUGUGGAUUTT against Olfr547, 0.31.
On to GGACAAACAAGUGAAAUACTT against Morf4l1, for which the z-score is 0.209.
As for CGUUAGUCUGUGAAUGCACTT against Emc10, the z-score is -0.442.
With CCUGUGCUCUGAGUUUGGCTT against Tmem270 the figure was 0.00319; with GGUUCCUCUCAAAAUUCAATT against Gprc6a, 3.13 (active); with GGAAUUCUUUCCAAACUGGTT against Steap1, -0.0141.
As for GUGUCUCUGUACUUAUUAUTT against Olfr483, the z-score is 0.69.
For GGUUAGAGAUUGUUCUGUUTT against Olfr267, the z-score is 2.02 (active).
GGAAGAAGGAAGGUUCAGATT against Strm: the z-score is -0.581.
As for CCGGAGUUAUACCGUAAGATT against Plaur, the z-score is -0.671.
As to GGAGAGACAUCCAAAAGUATT against H60a, the z-score was 0.658.
Consider GGCUCUGAUGUUUCUAAAATT against Hdac10, for which the z-score is 1.29.
As to GCACUGGACUUAGGAUGGUTT against Ankrd22, the z-score is 2.2 (active).
Regarding GCAUGUAGCCUGGCCUUCUTT against Zfp458, the z-score is -0.591.
As for GGAAAGGAACAUAUUUGACTT against Gss, the z-score is 0.0774.
Turning to CGACUGAUAGAUGAGUAAATT against C130026L21Rik, the z-score is 0.424.
Take GCGGUCAAAUGCAACAAACTT against Fabp5: the z-score was -0.33.
For GAGUUGGCUCGAAACUGCCTT against Fbxl15, the z-score is 3.54 (active).
For the sequence GGCCAACACUCAGAAAAGGTT against Zfp474, the z-score was 1.59.
As for GGACAACAUUGACAAGUUCTT against Clcn7, the z-score is 1.36.
As to GGAGAUAUUAUUGUUCAGATT against Cemip2, the z-score was -0.337.
Take GGAUGAGUUUGACAAGCUGTT against Rhou: the z-score was -0.735.
As to GGAAACAACAACAAAUACATT against C1ql3, the z-score was 1.52.
Turning to GGACCCAGAUGUGACUGAGTT against Svil, the z-score is 0.242.
Consider CCUGAUAAGCAAAUACGGCTT against Rep15, for which the z-score is -0.893.
With GGGCUAUCGGUUGACAAAUTT against Riok2, the z-score is 1.67.
For GGCAUCAUAAAGCCAGGCATT against Sybu, the z-score is -2.42 (active).
On to GGCUUCAGCAAAGACAAUGTT against Ache, for which the z-score is -1.07.
With CCCGGUUAGCCUUUGAUUGTT against Lamc3, the z-score is 0.576.
On to GGAGAAGAAGUGCUUCCCUTT against Gls2, for which the z-score is -2.81 (active).
As for GGAGACAUUGCUAUAUAUGTT against Hmgcs1, the z-score was -0.207.
GCACUUAGUCCUACAUGACTT against Fut1: the z-score was -1.21.
As to GCUAGAGUAGCUUUGGGCATT against Glra3, the z-score is 1.37.
As for GGACCUUUUUAUCCAACGCTT against Mcts2, the z-score was 0.46.
Under GCUCGAGAAGAGUUUGUUATT against 1700030J22Rik stands 0.933.
With GGAUGCUGAUUUAAAGACUTT against Rai14 the figure was 1.69; with GGGUCCUAAAAAUUCAAUUTT against Decr2, -0.106; with GGAAAAGUGACGGUAUCUATT against Rpsa, -2.04 (active).
Regarding GGAAUCACAAGGUAUUUUCTT against Spo11, the z-score is -0.237.
Under CGUGGUUUGUCAAUGAAGGTT against Eprs stands 0.358; under CCAUGCCCACUGGAUAGAUTT against Nat14, -1.21; under GCAAUUGAAAGUGAACAAUTT against Olfr1360, -0.935.
Take CCAGCAUGCAUGAACGAGUTT against Carnmt1: the z-score is 0.508.

Values taken from PubChem BioAssay AID1508600 (Functional Genomics Laboratory (NCATS/FGL), 2020).
